Compound activity from PubChem.
EPAC1 agonist – qHTS for Agonist of cAMP-regulated guanine nucleotide exchange factor 3 (EPAC1): primary screen | EPAC1 agonist qHTS, biochemical assay; response scale: 100% = response to 6.5 mM cAMP | actives 0.073% (n = 360,000) | AID 720707, 2013 | Potency, µM (highest dose often 154 µM), without a hit: at the highest dose activation, most hits filed as activators; note: potency is the fitted concentration of half-maximal effect; nearly all actives have a fitted effect of over 60% in size
Target sequence (O95398 whole entry, looked up): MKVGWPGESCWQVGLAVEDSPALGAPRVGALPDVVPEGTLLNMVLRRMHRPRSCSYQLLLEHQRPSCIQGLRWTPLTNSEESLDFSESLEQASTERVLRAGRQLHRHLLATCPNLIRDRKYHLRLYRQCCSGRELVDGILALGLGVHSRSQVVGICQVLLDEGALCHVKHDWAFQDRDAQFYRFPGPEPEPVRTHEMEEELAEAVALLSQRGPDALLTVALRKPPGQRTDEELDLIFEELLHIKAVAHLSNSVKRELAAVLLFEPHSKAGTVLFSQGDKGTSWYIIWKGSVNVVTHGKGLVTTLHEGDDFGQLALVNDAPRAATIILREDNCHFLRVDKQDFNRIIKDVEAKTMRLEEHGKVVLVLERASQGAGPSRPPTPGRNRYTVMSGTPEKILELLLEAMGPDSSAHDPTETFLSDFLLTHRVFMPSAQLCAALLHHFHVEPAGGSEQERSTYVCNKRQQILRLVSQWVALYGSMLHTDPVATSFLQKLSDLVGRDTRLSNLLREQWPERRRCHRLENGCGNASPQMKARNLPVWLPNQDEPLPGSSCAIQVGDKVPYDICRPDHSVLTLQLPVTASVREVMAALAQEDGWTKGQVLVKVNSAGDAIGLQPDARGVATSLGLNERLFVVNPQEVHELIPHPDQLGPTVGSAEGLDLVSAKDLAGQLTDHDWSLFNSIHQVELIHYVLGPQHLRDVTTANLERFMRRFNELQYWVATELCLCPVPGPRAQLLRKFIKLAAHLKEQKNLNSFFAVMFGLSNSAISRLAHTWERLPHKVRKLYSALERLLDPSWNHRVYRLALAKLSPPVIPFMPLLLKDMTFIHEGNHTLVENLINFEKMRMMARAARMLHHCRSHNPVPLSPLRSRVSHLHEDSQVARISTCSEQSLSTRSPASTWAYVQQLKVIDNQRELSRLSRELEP
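Multi-concentration qHTS readout: loss of Rap1B-bound BODIPY-GDP fluorescence driven by 100 nM EPAC1 with excess GDP (50 uM), monitored kinetically at room temperature; agonist response expressed relative to 6.5 mM cAMP.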
EPAC2 ag – qHTS for Agonist of cAMP-regulated guanine nucleotide exchange factor 4 (EPAC2): primary screen | actives 0.079% (n = 360,000) | Potency, µM (highest dose often 154 µM), without a hit: at the highest dose activation, usual class: activators | EPAC2 activation, biochemical qHTS; response scale: 100% = 6.5 mM cAMP response | Rap guanine nucleotide exchange factor 4 (Homo sapiens), Q8WZA2; note: potency is the fitted concentration of half-maximal effect; nearly all actives have a fitted effect of over 50% in size
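Readout is BODIPY fluorescence (480 nm excitation, 540 nm emission), which falls as labeled GDP is exchanged off Rap1B. EPAC2 at 100 nM acted on 250 nM RAP1B-BODIPY-GDP with 50 uM GDP present.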
EPAC2 antag – qHTS for Antagonist of cAMP-regulated guanine nucleotide exchange factor 2 (EPAC2): primary screen | Rap guanine nucleotide exchange factor 4 (Homo sapiens), Q8WZA2 | Potency, µM (highest dose often 114 µM), inactives show at the top dose activity, negative = inhibition, most hits filed as inhibitors | actives 0.18% (n = 360,000) | EPAC2 GEF exchange of Rap1B-BODIPY-GDP, fluorescence; note: potency is the fitted concentration of half-maximal effect; % is set by controls: 0 for no effect and ±100 for the full control effect; nearly all actives have a fitted effect of over 45% in size
EPAC1 antag – qHTS for Antagonist of cAMP-regulated guanine nucleotide exchange factor 3 (EPAC1): primary screen; EPAC1 GEF assay, Rap1b-BODIPY-GDP exchange fluorescence; Potency, µM (top dose mostly 115 µM), inactives show at the highest dose activity change, negative = inhibition, hits mostly inhibitors; actives 0.14% (n = 360,000);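 note: potency is the fitted concentration of half-maximal effect; plate controls were vehicle for no effect and positive control for full effect; nearly all actives have a fitted effect of over 50% in size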
FBPA coupling cs – qHTS Assay for Inhibitors of Fructose-1,6-bisphosphate Aldolase from Giardia Lamblia: Coupling assay counterscreen. AID 2472, 2010. coupling enzyme system counterscreen, AmpLite Red fluorescence. activity change, negative = inhibition, % at 58.2 µM, hits read low. actives 0.67% (n = 290,000); in the data active = activity change below about -30%; note: % is set by controls: 0 for no effect and ±100 for the full control effect
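Compounds tested against the coupling enzymes alone at 57.5 uM final; readout was AmpLite Red fluorescence (525/598 nm) after 20 min at RT.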
USP1-UAF1 inh – Inhibitors of USP1/UAF1: Primary Screen; Ubiquitin carboxyl-terminal hydrolase 1 (Homo sapiens), O94782; recombinant USP1/UAF1, Ub-Rhodamine cleavage fluorescence; Potency, µM (doses to about 57.1 µM), inactives show at the highest dose activity change, negative = inhibition, actives largely listed as inhibitors; actives 0.23% (n = 390,000); note: potency is the fitted concentration of half-maximal effect; % is set by controls: 0 for no effect and ±100 for the full control effect; nearly all actives have a fitted effect of over 60% in size
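In this screen, compounds sit with the deubiquitinase complex (1nM) for 15 min at room temperature before Ub-Rho is added at 150nM final. Fluorescence rise is then followed for 6 reads every 60 seconds.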
* marks the source's active call; other numbers are inactive results; i = inactive; u = inconclusive; x = no result given; ! = not active in a repeat. Sampled rows, rich in hits. Any-hit rate of the full collection: about 0.87%. Unless noted, calls come from the whole dose curve; as a rule, active = well fitted curve in the direction sought with a large enough effect; inconclusive = small, poorly fitted or top-dose-only effect, or another doubt; inactive = no such curve, though single readings can be large; an effect the other way counts as inactive or inconclusive.

SMILES	EPAC1 agonist	EPAC2 ag	EPAC2 antag	EPAC1 antag	FBPA coupling cs	USP1-UAF1 inh
O=C(Nc1ccccc1Cl)c1c(F)c(F)c(F)c(F)c1F	-1%	-6%	9%	5%	x	-12%
O=C(O)c1cccc(NS(=O)(=O)c2ccc(-c3ccc(S(=O)(=O)Nc4cccc(C(=O)O)c4)cc3)cc2)c1	-2%	20%	2%	-1%	16	-4%
COC1OC(c2ccccc2)=C(c2cnc(N)nc2)c2ccc(F)cc21 (stereo not given)	5%	10%	40µM*	-5%	x	x
COc1ccc(/C(O)=C/C(=O)C(=O)NNC(=O)C(O)(c2ccccc2)c2ccccc2)cc1	7%	3%	1%	40µM*	3	-17%
COc1ccc(N=Nc2nc3ccc(Br)cc3n2C)cc1	112µM*	24%	14%	163%	2	-19%
O=C(Nc1ccc2nn(-c3ccccc3)nc2c1)c1cccs1	4%	7%	10%	9%	0	-24%
O=C1c2ccccc2C(=O)N1c1nc(-c2cccs2)cs1	8%	10%	56µM*	u	4	2%
O=C1C(=O)c2c(C(=O)c3ccccc3)coc2-c2ccccc21	10%	12%	8%	1%	-80*	-9%
CCc1ccc(CNc2ccc3c(c2)ncn3CC)cc1	-6%	3%	-12%	u	-1	-21%
CCN(CCn1cccn1)Cc1c(C(=O)N2CCCCCCC2)nc2ccc(Cl)cn12	12%	3%	-7%	22µM*	0	-7%
Cc1ccc(-c2cn3nc(-c4ccccc4)c(-c4ccccc4)nc3n2)cc1	16%	100µM*	213%	7%	0	u
CN(Cc1cnn(-c2ccc(F)cc2)c1)C(=O)[C@H]1O[C@@H](n2cnc3c(N)ncnc32)[C@H](O)[C@@H]1O	0%	1%	8%	u	x	x
Brc1ccc2c(c1)CNc1c(ncnc1N1CCOCC1)O2	4%	5%	23%	-8%	-3	-6%
O=C1Cc2ccccc2Sc2cc(OCCCN3CCCCC3)ccc21	7%	-10%	0%	-15%	-16	-21%
Cc1ccc(NC(=O)CN(C)C(=O)CSc2nc(C)cc(C)n2)cc1	0%	5%	5%	3%	x	-5%
N#C/C(=C/c1ccc(N2CCOCC2)o1)c1ccc(Br)cc1	12%	-252%	53%	-8%	x	107%
COc1ccc(-c2nc(N)nc(C(F)(F)F)c2-c2csc(C)n2)c(O)c1	-11%	-6%	25%	-5%	-1	-27%
O=C(NCCN1CCCC1)c1ccccc1Cl	8%	8%	-6%	-9%	6	-5%
CN(C)c1ccc(/C=C/C(=O)c2cccc(Br)c2)cc1	100µM*	100µM*	56%	68%	-1	i
Cc1ccc(Cl)cc1NC1=C/C(=N\S(=O)(=O)c2cccs2)c2ccccc2C1=O	3%	5%	-3%	-26%	-46*	3.2µM*
CCOc1ccccc1OCCN1CCCC1	-8%	6%	-2%	7%	-1	-8%
Cc1ccc(-c2cc3c(nn2)-c2ccccc2C3=O)cc1	11%	1%	-2%	-2%	-5	-19%
Cn1nnnc1SCCNCc1ccc(OCc2ccccc2Cl)cc1	x	x	x	x	x	-13%
O=C(N/N=C/c1ccc(OC(=O)c2ccccc2Cl)cc1)c1ccccn1	-20%	1%	9%	-1%	0	-16%
CC(C)CNc1ncnc2c1ncn2[C@H]1CN(Cc2cccc3ccccc23)C[C@@H](CO)O1	4%	21%	u	-19%	x	x
SMILES	EPAC1 agonist	EPAC2 ag	EPAC2 antag	EPAC1 antag	FBPA coupling cs	USP1-UAF1 inh
COC(=O)c1ccc(C2c3c(-c4ccccc4O)n[nH]c3C(=O)N2Cc2cccnc2)cc1 (stereo not given)	x	x	x	x	x	-23%
CCOC(=O)N1CCc2c(sc(NCc3sccc3C)c2C(=O)Nc2ccc(OC)cc2OC)C1	x	x	x	x	x	-23%
Cc1ccc(/C=C/C(=O)Oc2ccc(C#N)cc2)o1	x	x	x	x	2	x
COc1cccc2c1C(=N)c1c(O)c3c(c(O)c1C2=O)CC(O)(C(C)=O)CC3OC1CC(N)C(O)C(C)O1 (stereo not given)	3%	-4%	-18%	-13%	x	-26%
COC1=C(N)C(=O)c2nc(-c3nc(C(=O)O)c(C)c(-c4ccc(OC)c(OC)c4O)c3N)ccc2C1=O	3%	8%	-18%	-11%	-64*	11µM*
O=C1c2ccccc2C(=O)c2c1ncn2-c1ccccc1	-9%	-13%	5%	1%	-36*	u
Cc1cc2nc(C3CCCCC3)c(Cc3ccccc3)n2c(C)c1Br	-7%	9%	8%	-5%	x	x
O=C1Cc2ccccc2C(=O)N1	9%	20%	u	56µM*	x	x
COC(=O)CCC(=O)OC1(C)C(=O)C2=CN(C(CO)CO)C(c3ccc(OC)cc3)=CC2=C(Br)C1=O (stereo not given)	x	x	x	x	-48*!	x
CCOC(=O)C1CCCCN1Cc1cccc(Oc2ccccc2)c1 (stereo not given)	-3%	3%	40µM*	-15%	0	3%
O=C(c1ccccc1)c1cccc2ccccc12	14%	11%	13µM*	-14%	x	-12%
O=C(c1ccc(SCc2ccco2)c([N+](=O)[O-])c1)N1CCOCC1	6%	7%	-4%	-26%	3	1%
CSc1nc(-c2ccco2)nn1S(=O)(=O)c1ccc(C)cc1	-1%	6%	-5%	-8%	-34*	-17%
COc1ccc(S(=O)(=O)Cc2ccc(C(=O)N3CC(C)CC(C)C3)o2)cc1 (stereo not given)	11%	-4%	-25%	-4%	2	-25%
C=CCN=c1scc(-c2ccco2)n1/N=C/c1ccc(O)c(O)c1O	20%	1%	-20%	56µM*	-35*	-20%
CCN(Cc1ccccc1)S(=O)(=O)c1cc(C(=O)c2c(N)n(C)c(=O)n(C)c2=O)ccc1OC	12%	7%	-24%	-21%	-1	-11%
